According to PubChem BioAssay AID686978 (National Center for Advancing Translational Sciences (NCATS), 2013):
Out of some 420,000 compounds screened, about 64,000 (15%) were called active. Not shown: some 27% with an inconclusive outcome. Calls follow the shape of the dose curve; as a rule, active = well fitted inhibition curve with a large enough effect; inconclusive = small, poorly fitted or top-dose-only effect; inactive = flat fitted curve, though single readings scatter. A selection follows. Where a call stands in place of a potency, no number is given.

Assay: qHTS for Inhibitors of human tyrosyl-DNA phosphodiesterase 1 (TDP1): qHTS in cells in absence of CPT; also: nearly all actives have a fitted effect of over 55% in size
Details: DT40 Tdp1-/- hTDP1 cells, no CPT, ATP luminescence, 48 h; activity change, negative = growth inhibition: at 46.2 µM (top of the series)
Summary of the method: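 Growth of hTDP1-complemented DT40 Tdp1-knockout cells is measured by ATP luminescence after at least 48 hr compound exposure at 37 °C, with DMSO substituting for the 20 nM CPT used in the parallel screen.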
Potency is read from the fitted curve at half-maximal effect.

Compound	Potency
Cc1cc(N=CC2=C(O)CCCC2=O)no1	inactive
COc1ccccc1CNC(=O)CNC(=O)c1cn(-c2ccccc2OC)c(=O)c2ccccc12	inactive
O=C1C=C(c2cccc(Cl)c2)C[C@@H](c2ccc(F)cc2)C1	inactive
CCOC(=O)[C@@H]1[C@H]2COc3cc(OC)ccc3[C@H]2N2C(=O)N(c3ccc(F)cc3)C(=O)[C@]12C	inactive
Cc1cccc(OCCCC(=O)Nc2ccc(S(=O)(=O)N3CCCC3)cc2)c1	18.4 µM (active)
Cc1cc(C)c(/C=C2\C(=O)Nc3ccccc32)[nH]1	inactive
Cc1ccccc1CNC(=O)Cn1c(C)c2cnn(-c3ccccc3)c(=O)c2c1C	inactive
Nn1c(SCC(=O)Nc2ccc3c(c2)CCC3)nnc1C1CC1	inactive
CCN(CC)S(=O)(=O)c1ccc(N(C)Cc2ccc(C(F)(F)F)cc2)nc1	13 µM (active)
CCCCC(CC)CNC(=O)C1CCN(S(=O)(=O)c2cccc3nsnc23)CC1 (stereo unspecified)	inactive
COc1ccc(NS(=O)(=O)c2ccc(Oc3c(C#N)cccc3C#N)cc2)cc1	5.8 µM (active)
C#CCCOC(=O)N1C2=NC(C(=O)OC)=C(C(=O)OC)[C@@H]3N(C)c4ccc(OC)cc4[C@]23C[C@H]1C(=O)OC	inactive
O=C(NC(C(=O)NCCN1CCOCC1)C12CC3CC(CC(C3)C1)C2)C1CCCCC1 (stereo unspecified)	inactive
O=C(NCc1cccnc1)c1cnc2ccccc2n1	inactive
CCC(=O)Nc1c(C(=O)N2CCN(c3ccc(F)cc3)CC2)oc2ccccc12	25.9 µM (active)
OC(COc1ccccc1)Cn1cc(Br)cn1 (stereo unspecified)	inactive
CCCCC(=O)NC(c1ccc(OC)c(OC)c1)c1ccc2cccnc2c1O (stereo unspecified)	3.26 µM (active)
O=C1/C(=C/c2ccc(F)cc2)SC(=S)N1NS(=O)(=O)c1ccccc1	inactive
O=C(CN1C(=O)NC2(CCCCCC2)C1=O)NCc1cccs1	inactive
CCOc1ccc(OCC(=O)Nc2c3c(nn2C(C)(C)C)CS(=O)(=O)C3)cc1	inactive
CC12CCC(C(=O)N(NC(=O)c3ccccc3O)C1=O)C2(C)C (stereo unspecified)	18.4 µM (active)
N#CC1(NC(=O)COC(=O)Cc2n[nH]c(=O)c3ccccc23)CCCCC1	inactive
CC(=O)c1c(C)[nH]c(C(=O)OCC(=O)Nc2sc3c(c2C#N)CCCC3)c1C	16.4 µM (active)
Cc1oc(C(N)=O)cc1COc1ccc(C(N)=O)cc1	inactive
Cc1cc2nnc(SCC(=O)N3CCN(c4ccccc4)CC3)n2c(N)n1	inactive
Cc1c(C)c2ccc(OCC(=O)N3CCC(C(=O)O)CC3)c(C)c2oc1=O	inactive

Compound	Potency
Cc1nc2ccc(S(=O)(=O)NC(C(=O)N3CCCCCC3)C(C)C)cc2s1 (stereo unspecified)	inactive
C=CCn1c(COc2ccc(F)cc2)nnc1SCC(=O)Nc1cccc(S(N)(=O)=O)c1	inactive
COc1ccc(C(=O)NCC[N+](C)(C)C)cc1	inactive
Cc1c(Br)c([N+](=O)[O-])nn1CC(=O)N1CCN(Cc2ccccc2)CC1	inactive
CC1(c2ccccc2Cl)NC(=O)N(CC(=O)NC(=O)NCc2ccco2)C1=O (stereo unspecified)	inactive
COc1ccc(CNC(=O)COC(=O)c2sccc2C)cc1OC	inactive
O=C(O)C1CCCN(CCC=C(c2ccccc2)c2ccccc2)C1 (stereo unspecified)	inactive
CC1C(O)CC2C(C(=O)O)=CO[C@@H](O[C@H]3OC(CO)C(O)C(O)C3O)C21 (stereo partly specified)	inactive
Cc1cccc(C)c1NC(=O)CSc1nnc(-c2ccccc2)n1Cc1ccc2c(c1)OCO2	inactive
O=C1C2N=NN(CC(=O)N3N=C(c4cccc5ccccc45)CC3c3ccccc3)C2C(=O)N1c1ccccc1 (stereo unspecified)	29.1 µM (active)
CC[C@@H](C)[C@@H](C(=O)N1CCN(C(=O)OC(C)(C)C)CC1)n1cc(CCC(=O)O)nn1	inactive
CC(C)C1C2=C(CC(C)(C)CC2=O)ON1c1ccccc1 (stereo unspecified)	11.2 µM (active)
FC(F)(F)c1cc(-c2ccco2)nc(N2CCOCC2)n1	inactive
CCN(CC)S(=O)(=O)c1ccc(N(C)CCc2ccc(OC)c(OC)c2)nc1	20.6 µM (active)
Cc1ccc(CNC(=O)c2ccc(CS(=O)Cc3cccc(Cl)c3)o2)cc1 (stereo unspecified)	inactive
CC(NC(=O)C1CCC(CNc2c(N3CCOCC3)c(=O)c2=O)CC1)c1ccccc1 (stereo unspecified)	inactive
Fc1cccc(Cl)c1CSc1ccc(-c2ccco2)nn1	inactive
COc1ccc(C(=O)Nc2nncs2)c(OC)c1	inactive
CC(=O)c1sc2nc(SCC(=O)N3CCCCC3)[nH]c(=O)c2c1C	inactive
Cc1cc(C)n(C(=O)CCNC(=O)c2ccccc2Cl)n1	inactive
CCN(CC)C(=O)CSc1nnc(CNc2ccc(F)cc2)n1Cc1ccco1	inactive
COc1cccc2c(C)c(C(=O)O)[nH]c12	inactive
Cn1nnnc1SCC(=O)Nc1ccccc1C(=O)NC1CC1	inactive
CCOC(=O)N1CCN(C(=O)c2nn(-c3ccc(C)cc3)c(=O)c3c2c2ccccc2n3C)CC1	18.4 µM (active)
Cc1ccc(NC2(C#N)C(=O)Nc3ccccc32)cc1 (stereo unspecified)	inactive
COc1ccc(/C=N/Nc2nc(-c3ccc(C)cc3)c(C#N)c(=O)[nH]2)cc1	inactive

Compound	Potency
CNN/C(N=Cc1ccc([N+](=O)[O-])s1)=N\S(=O)(=O)c1cc(C)c(Cl)cc1SCc1ccccc1	1.3 µM (active)
CC(C[N+](C)(C)C)OC(N)=O (stereo unspecified)	inactive
Cc1ccc(Cn2c(C)c3cnn(CC(=O)NCCN4CCOCC4)c(=O)c3c2C)cc1	inactive
COc1cccc(N2CC(NS(=O)(=O)c3ccc(Cl)cc3)CC2=O)c1 (stereo unspecified)	inactive
COc1ccc(N2CCN(C3CC(=O)N(c4ccc5c(c4)OCCO5)C3=O)CC2)cc1 (stereo unspecified)	inactive
CCCc1nc(N)nc2c1C(=O)CC(C)(C)C2	inactive
Cc1cccc(CSc2nc3ccncc3n2Cc2ccc(C(=O)O)cc2)c1	inactive
Cc1cccc(C)c1OCC(=O)NC(Cc1c[nH]c2ccccc12)C(=O)O (stereo unspecified)	inactive
COc1ccccc1CCn1c(=O)c(-c2cn(C)c3ccccc23)nc2cncnc21	inactive
CCN(CC)CCn1cnc2c1c(=O)n(CCOC(=O)c1cc(OC)c(OC)c(OC)c1)c(=O)n2C	inactive
Cc1noc(C)c1NC(=O)Nc1ccc2c(c1)C(=O)N([C@H](C)CO)C[C@H](C)[C@@H](CN(C)S(=O)(=O)c1cn(C)cn1)O2	inactive
CCCOc1ccc(N2C(=O)CC(N(CCc3ccc(S(N)(=O)=O)cc3)C(C)=O)C2=O)cc1 (stereo unspecified)	inactive
CC1Cc2ccccc2N1C(=O)CSc1nnc(C2CC2)n1C (stereo unspecified)	inactive
S=C(NCCC1=CCCCC1)Nc1ccccc1	23.1 µM (active)
Cc1ccc(S(=O)(=O)N2CCC(C(=O)N3CCCCCCC3)CC2)cc1	20.6 µM (active)
COC(=O)c1ccc(C(=O)OC)c(NC(=S)N2CCN(c3ccc(F)cc3)CC2)c1	inactive
CC(=O)OCC(=O)C1CCC2C3CCC4=CC(=O)CC[C@@]4(C)C3CC[C@]12C (stereo partly specified)	inactive
CCN1C(=O)/C(=C\N2CCN(c3cccc(Cl)c3)CC2)SC1=S	16.4 µM (active)
CSc1nc2nc3c(c(=O)n2[nH]1)CCC3	inactive
O=C(c1cccs1)n1nc(NCc2ccccc2)nc1NCc1ccccc1	inactive
FC(F)(F)c1ccc(-n2cn[nH]c2=S)cc1	inactive
CCOc1ccccc1/C=c1\sc2nc(-c3ccco3)nn2c1=O	inactive
Cc1cc(C)cc(NS(=O)(=O)c2ccc(-c3cc(C)no3)s2)c1	2.59 µM (active)
Fc1ccc(CNCc2ccc(Br)cc2)cc1	inactive
O=C(NCc1ccco1)C1CCCN(S(=O)(=O)c2cnc[nH]2)C1 (stereo unspecified)	inactive
COc1cccc(C(=O)NC2=NC(c3ccc(N(C)C)cc3)CC(=O)N2)c1 (stereo unspecified)	inactive

Compound	Potency
CCOC(=O)C1CCN(C(=O)c2ccc3c(=O)n4nc(Nc5ccccc5CC)sc4nc3c2)CC1	10.3 µM (active)
O=C(COC(=O)c1cc(=O)[nH]c2ccccc12)NCc1cccc(Cl)c1	inactive
COc1ccc2cc(C(=O)NCC3CCCO3)[nH]c2c1 (stereo unspecified)	inactive
CC(=O)c1nc2ccccc2n1Cc1ccccc1	inactive
CN1CCN(c2cc(=O)n(-c3ccc(Cl)cc3)c(=O)[nH]2)CC1	inactive
CN(C)CCCOc1ccc(-c2ccc3nccn3c2)cn1	inactive
Cc1ccc(NC(=O)Cc2ccc(NC(=O)N3CCCCc4ccccc43)cc2)cc1	23.1 µM (active)
COc1ccc(CC(=O)Nc2c(C(N)=O)oc3ccccc23)cc1	inactive
CCC1C(C#N)=C(SC)NC2=C1C(=O)CC(C)(C)C2 (stereo unspecified)	inactive
Cc1cc(-c2ccc(S(=O)(=O)N3CCN(c4cccc(C(F)(F)F)c4)CC3)s2)on1	inactive
Cc1cc2nc3n(c2cc1C)CC1CC(C(=O)NCCC(C)C)N(C)C31 (stereo unspecified)	inactive
CC(C)S(=O)(=O)c1oc(-c2ccc(F)cc2)nc1S(=O)(=O)c1ccc(F)cc1	0.326 µM (active)
CNC(=O)CN1C(=O)NC(c2ccccc2)(c2ccccc2)C1=O	inactive
CC1=NN(c2ccc(Cl)c(C(=O)O)c2)C(=O)/C1=C/c1ccc(-c2ccccc2[N+](=O)[O-])o1	inactive
CCCCNC(=O)C(C)N(CCN(C)C)C(=O)CCCCCN1C(=O)NC(c2ccc(Cl)cc2)C(C(=O)OCc2ccccc2)=C1C (stereo unspecified)	16.4 µM (active)
CCn1cc(C(=O)NCCC(=O)NCCO)c(=O)c2cc3c(cc21)OCO3	inactive
CSc1nc(C)nc(C2CC2)c1C#N	inactive
CO/N=C/c1cn(-c2ccc(Cl)cc2)nn1	inactive
Cc1cccc(C)c1-n1nnnc1C1(C)CCC(=O)N1CCOc1ccccc1 (stereo unspecified)	inactive
COc1ccc(-c2nc3c(s2)CCc2onc(-c4ccc(OC)cc4)c2-3)cc1	16.4 µM (active)
CCN(c1ncnc2c1cnn2-c1ccc(C)cc1)C1CCCCC1	inactive
O=C1COc2c1ccc(O)c2O	inactive
CC(C)(C)n1cnnc1Sc1ccc([N+](=O)[O-])cn1	inactive
